High-throughput results from PubChem.
LYPLA1 counter = blocks human lysophospholipase 1, a PME1 counter-screen | inhibition, % at 5.9 µM | O75608 | recombinant LYPLA1, FP-Rh probe fluorescence polarization | hit rate 0.16% among 320,000;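 active = inhibition above the mean of all tested compounds plus 3 SD, set per campaign, cut at about 14% in these data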;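 note: inhibitors block serine hydrolase probe labeling of LYPLA1 so polarization falls; 0% = enzyme with DMSO and 100% = wells lacking LYPLA1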
Target sequence (O75608 whole entry, looked up): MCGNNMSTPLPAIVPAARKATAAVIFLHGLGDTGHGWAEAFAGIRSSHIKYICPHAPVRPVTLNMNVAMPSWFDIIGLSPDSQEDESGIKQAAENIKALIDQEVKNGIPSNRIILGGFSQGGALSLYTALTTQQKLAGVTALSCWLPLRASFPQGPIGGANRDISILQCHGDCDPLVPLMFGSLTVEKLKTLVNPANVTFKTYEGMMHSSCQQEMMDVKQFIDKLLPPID
PME-1 primary = blocks human protein phosphatase methylesterase 1; recombinant PME-1, FP-Rh probe fluorescence polarization; Q9Y570; hit rate 0.53% among 320,000; inhibition, % at 5.9 µM;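 active = inhibition above the campaign mean of all compounds plus 3 SD, cut at about 26% in these data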;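 note: competitive labeling of PME-1 active site by serine hydrolase directed probe; 0% = PME-1 with DMSO and 100% = wells lacking PME-1 enzyme; inhibitors block probe labeling so polarization falls and inhibition rises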
GSTO1 counter = counter-screen for RBBP9 inhibitors: inhibitors of human GSTO1. P78417. inhibition, % at 5.96 µM. AID 1974. recombinant GSTO1, activity-based probe fluorescence polarization. hit rate 1.1% among 300,000;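 active = inhibition above the campaign mean inhibition plus 3 SD, cut at about 35% in these data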;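 note: 0% = GSTO1-1 with DMSO and 100% = wells lacking GSTO1-1 enzyme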
Target sequence (P78417 whole entry, looked up): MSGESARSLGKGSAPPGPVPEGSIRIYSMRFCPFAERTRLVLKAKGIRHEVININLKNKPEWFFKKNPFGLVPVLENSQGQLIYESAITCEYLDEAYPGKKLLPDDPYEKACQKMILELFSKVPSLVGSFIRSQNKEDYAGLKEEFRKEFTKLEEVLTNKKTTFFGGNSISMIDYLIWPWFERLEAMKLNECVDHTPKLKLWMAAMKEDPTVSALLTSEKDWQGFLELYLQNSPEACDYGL
LYPLA2 counter = LYPLA2 (human) inhibition in PME1 counter-screen. recombinant LYPLA2, FP-Rh probe fluorescence polarization. inhibition, % at 5.9 µM. hit rate 0.38% among 320,000. AID 2177;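 active = inhibition above the screen-wide mean plus 3 SD, limit set per campaign, cut at about 26% in these data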;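 note: 0% = LYPLA2 with DMSO and 100% = wells lacking LYPLA2 enzyme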
Target sequence (O95372 whole entry, looked up): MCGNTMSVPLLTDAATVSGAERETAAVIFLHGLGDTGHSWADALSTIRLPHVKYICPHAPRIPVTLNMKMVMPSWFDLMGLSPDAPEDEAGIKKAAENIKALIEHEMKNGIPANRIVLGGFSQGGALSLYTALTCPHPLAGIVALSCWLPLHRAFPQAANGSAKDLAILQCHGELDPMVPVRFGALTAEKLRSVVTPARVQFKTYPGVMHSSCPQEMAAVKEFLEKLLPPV
PAD4 inh = inhibitors of human PAD4. Q9UM07. recombinant PAD4, RCA probe fluorescence polarization. inhibition, % at 6.36 µM. hit rate 0.41% among 330,000;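 active = percent inhibition above a cutoff equal to the mean of all tested compounds plus 3 SD, cut at about 15% in these data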;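 note: 0% = PAD4 with RCA probe and DMSO and 100% = probe without PAD4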
Fam108B counter = counter-screen for RBBP9 inhibitors: inhibitors of mouse Fam108B; recombinant Fam108B, FP-Rh probe fluorescence polarization; inhibition, % at 9.51 µM; hit rate 0.33% among 300,000; AID 1947;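 active = inhibition above the screen mean inhibition plus 3 SD, computed separately per campaign, cut at about 18% in these data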;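 note: inhibitors lower polarization as less probe binds the enzyme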
GSTO1 inh conf = GSTO1 (human) inhibition, confirmation | shares compounds with GSTO1 counter | recombinant GSTO1, probe fluorescence polarization | inhibition, % at 5.96 µM | hit rate 54% among 2,400 | AID 2176;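 active = inhibition above the primary screen's cutoff, its mean inhibition plus 3 SD, cut at about 35% in these data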;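 note: loss of polarization as inhibitors block binding of rhodamine sulfonate ester activity probe; 0% = GSTO1 with DMSO and 100% = wells lacking GSTO1 enzyme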
LYPLA1 conf = counter-screen for PME1 inhibitors: confirmation of human LYPLA1 inhibitors; shares compounds with LYPLA1 counter; recombinant LYPLA1, FP-Rh probe fluorescence polarization; inhibition, % at 5.9 µM; hit rate 69% among 480;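 active = mean inhibition across replicates above the hit cutoff set in the primary screen, cut at about 15% in these data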;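 note: loss of FP-Rh probe labeling of LYPLA1 seen as lower polarization; 0% = LYPLA1 with DMSO and 100% = wells lacking LYPLA1 enzyme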
LYPLA2 confirm = LYPLA2 (human) inhibition, confirmation counter-screen. AID 2232. recombinant LYPLA2, FP-Rh probe fluorescence polarization. shares compounds with LYPLA2 counter. inhibition, % at 5.9 µM. hit rate 72% among 1,100;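 active = mean inhibition across replicates above the hit cutoff set in the primary screen, cut at about 26% in these data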;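 note: blocked labeling of the enzyme by serine hydrolase FP-Rh probe lowers polarization; 0% = enzyme with DMSO and 100% = wells lacking LYPLA2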
PAD4 FP conf = confirmation of human PAD4 inhibitors | shares compounds with PAD4 inh | recombinant PAD4, RCA probe fluorescence polarization | hit rate 28% among 1,200 | inhibition, % at 6.36 µM | AID 488796;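 active = mean inhibition across replicates above the hit cutoff set by the earlier primary screen, cut at about 15% in these data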;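 note: inhibitors block active-site labeling by the probe so polarization falls; 0% = PAD4 with probe and DMSO and 100% = probe without PAD4 enzyme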
* hit, by the source's call; / = not tested or not shown. This is a sample that favours compounds with a hit; in the whole collection about 1.8% have one here.

SMILES | LYPLA1 counter | PME-1 primary | GSTO1 counter | LYPLA2 counter | PAD4 inh | Fam108B counter | GSTO1 inh conf | PAD4 FP conf | others
CS(=O)(=O)N(CC(=O)NCCSCc1ccccc1Cl)c1ccc(F)cc1 | 0 | 0 | 0 | -5 | 1 | -2 | / | /
CN(Cc1nc(-c2ccccn2)no1)S(=O)(=O)c1ccccc1 | -3 | 4 | -3 | -4 | -3 | -3 | / | /
COc1ccc(C2CC(c3ccc(Cl)cc3)=NN2C(=O)c2cccc([N+](=O)[O-])c2)cc1 (stereo not drawn) | -3 | -2 | -5 | -4 | -3 | -5 | / | /
CCC(C(=O)Nc1cccnc1Cl)c1ccccc1 (stereo not drawn) | 1 | -6 | -4 | 0 | 2 | -1 | / | /
CN(C)c1ccc(C=Nc2ccc(N(C)C)cc2)cc1 | -5 | 9 | 78* | -1 | 32* | 6 | 6 | -4
Cc1ccc(-c2ccc(/C=N/N=C3/NC(=O)C(CC(=O)O)S3)o2)c([N+](=O)[O-])c1 (stereo not drawn) | -2 | 8 | 67* | 4 | 13 | 9 | 12 | /
O=c1[nH]c(Nc2ccccc2)cc2cc(Br)ccc12 | -3 | 18 | 58* | 6 | 64* | 16 | 19 | -6
COc1ccc2nc(NC(=O)c3ccccc3O)sc2c1 | -7 | -85 | 8 | -14 | -4 | 6 | / | /
O=C(NC(=S)Nc1ccccc1Br)C1CCC1 | -2 | 8 | 0 | -3 | 3 | 1 | / | /
Cc1cc(C(=O)NNC(=S)NC(=O)/C=C/c2ccccc2Cl)n[nH]1 | -1 | 9 | 58* | 5 | 0 | -2 | 10 | /
COc1ccc(CCNC(=O)C(=O)NCC2OCCN2S(=O)(=O)c2ccc3c(c2)OCCO3)cc1 (stereo not drawn) | -3 | 1 | 2 | 0 | -9 | 2 | / | /
O=C(c1cc(COc2ccc(F)cc2Cl)on1)N1CCCC(OCc2cccnc2)C1 (stereo not drawn) | -2 | -2 | 6 | 3 | 1 | 1 | / | /
O=C(Nc1ccc([N+](=O)[O-])cc1Cl)c1cc(Cl)ccc1O | 0 | 9 | 1 | 5 | -3 | 5 | / | /
O=C(O)CSc1c(-c2ccccc2)c2cc(Cl)ccc2[nH]c1=O | -2 | 0 | 4 | -1 | -1 | -7 | / | /
CNS(=O)(=O)c1cc(S(=O)(=O)NC)c2cccc3c2c1NC3=O | 3 | 1 | -1 | 0 | 4 | 6 | / | /
COc1cc(/C=C2\C(=O)N(c3ccc(NC(C)=O)cc3)N=C2c2ccccc2)ccc1O | -2 | -10 | 76* | 4 | 62* | -1 | 27 | 5
Cc1cc[n+](C2=C([O-])c3ccccc3C(=O)/C2=N\S(=O)(=O)c2cccs2)cc1C | 0 | -2 | 90* | -1 | 6 | 3 | 90* | /
O=C(NCC(=O)N1CCN(C/C=C/c2ccccc2)CC1)c1ccc(Br)cc1 | / | / | / | / | -7 | / | / | /
Cc1ccc(C2(C)NC(=O)N(CC(=O)N(C)CC(=O)Nc3cccc4ccccc34)C2=O)cc1 (stereo not drawn) | -2 | -2 | 8 | 2 | -3 | 2 | / | /
Cc1ccc(-n2c(SCC(=O)Nc3cccc(S(=O)(=O)NC4=NCCCCC4)c3)nc3ccccc3c2=O)cc1C | -14 | -21 | -27 | -28 | -8 | -17 | / | /
O=C(COC(=O)C1CC2C=CC1C2)Nc1cccc(S(=O)(=O)N2CCCCC2)c1 (stereo not drawn) | 16* | -3 | -5 | 8 | -6 | 3 | / | / | LYPLA1 conf=28*
S=C(Nc1ccc2nsnc2c1)N1CCCCCC1 | 4 | 11 | 77* | 5 | 50* | 16 | 79* | -4
COc1ccc(C(=O)N/N=C/c2ccc(OC)c(COc3ccccc3)c2)cc1 | 0 | -7 | -7 | -22 | 1 | -1 | / | /
CC[C@]12c3[nH]c4cc(CCC(=O)N(C)C)ccc4c3CCN1C(=O)[C@@H](CC(=O)NCC13CC4CC(CC(C4)C1)C3)C[C@@H]2C(=O)N1CCN(C(=O)c2ccco2)CC1 | / | / | / | / | 3 | / | / | /
Cc1ccc(CNC(=O)c2cc(Cl)cc(Cl)c2)n1C | -5 | -2 | -5 | -11 | 1 | -3 | / | /
SMILES | LYPLA1 counter | PME-1 primary | GSTO1 counter | LYPLA2 counter | PAD4 inh | Fam108B counter | GSTO1 inh conf | PAD4 FP conf | others
O=C(c1ccc2nc(-c3ccco3)c(-c3ccco3)nc2c1)N1CCN(c2ncccn2)CC1 | 1 | 16 | 68* | 13 | -6 | 14 | 22 | /
Nc1ccc(N2CCOCC2)c2nonc12 | 70* | 25 | 86* | 70* | 81* | 9 | / | -8 | LYPLA1 conf=1
CC(C)CCn1c(N)c(S(=O)(=O)c2cccs2)c2nc3ccccc3nc21 | -15 | 4 | 57* | -28 | 63* | -1 | -7 | -9
Cc1cc(=O)n(-c2ccc(O)cc2)[nH]1 | 0 | 7 | 73* | 0 | 61* | 2 | 8 | -3
O=C(CN1CCN(C(=O)c2ccco2)CC1)Nc1cc(C(F)(F)F)ccc1Cl | 91* | 0 | -2 | 11 | 4 | -3 | / | / | LYPLA1 conf=92*
Oc1ccc(O)c(/C(=N/Nc2ccccc2)c2ccccc2)c1 | -1 | 3 | 40* | 1 | -15 | 5 | 6 | /
O=C1C(Cl)=C(Nc2ccc(O)cc2)C(=O)c2ccccc21 | 2 | 21 | 90* | 5 | 3 | 12 | 92* | /
CCCCCCC1CC(CCC(=O)Nc2ccc([N+](=O)[O-])cc2)C(=O)O1 (stereo not drawn) | -1 | -1 | -4 | 14 | -3 | 2 | / | /
O=c1ccc(-c2ccccc2)nn1Cc1ccccc1 | 4 | 2 | 7 | 8 | -5 | 2 | / | /
C=CCOc1c(Cl)cc(CNc2ccc(N(C)C)cc2)cc1OC | -3 | 8 | 77* | 5 | 25* | 8 | 1 | 1
O=C(O)CC1S/C(=N/N=C/c2ccc(-c3ccccc3[N+](=O)[O-])o2)NC1=O (stereo not drawn) | 0 | -2 | 62* | 2 | 20* | 6 | 9 | -2
CCOC(=O)C1(O)CSc2nc3sc(C(=O)O)c(C)c3c(=O)n21 (stereo not drawn) | 14* | 4 | 2 | 13 | 0 | -2 | / | / | LYPLA1 conf=5
Cc1[nH][nH]c(=O)c1C(c1ccc(Br)cc1)c1c(C)[nH][nH]c1=O | 3 | -2 | 16 | 5 | -12 | 3 | / | /
CCCCc1cc(=O)oc2cc(OCc3nn[nH]n3)c(Cl)cc12 | 22* | 0 | -7 | 17 | -2 | 5 | / | / | LYPLA1 conf=21*
Cc1c(/C=N/Nc2nc3ccccc3[nH]2)c2ccccc2n1C | -4 | 6 | -57 | 4 | -1 | 8 | / | /
